In PubChem BioAssay (EPA / NIEHS):
“And” between values parts separate entries of the source, which are not always exact repeats. Equal entries are not always repeated. Where a structure was tested more than once in an assay, its records may differ in their call. The source made the active and inactive calls. How the source made its calls: active means hit-call score of the fitted dose curve at least 0.9, where 1 is the maximum; inactive means score below 0.9.

Columns and labels:
[1] = read-out: Tissue plasminogen activator (tPA), PLAT (gene 5327); test: BSK_BE3C_tPA: BioMAP Diversity Plus: BE3C Assay for Tissue plasminogen activator (tPA) Biomarker Activity (AID 2283041); details: primary human bronchial epithelial cells; actives raise or lower the signal
Summary of the method: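 Bidirectional curve fitting relative to DMSO defined activity, with tPA detected by ELISA in chemically treated human bronchial epithelial primary cells at 24 hours.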

[2] = read-out: Interleukin-8 (IL8), CXCL8 (gene 3576); test: BSK_CASM3C_IL8: BioMAP Diversity Plus: CASM3C Assay for Interleukin-8 (IL8) Biomarker Activity (AID 2283042); details: primary human coronary artery smooth muscle cells; actives raise or lower the signal;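 further: IL-8 protein level quantified by ELISA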
[3] = read-out: Human Leukocyte Antigen - DR isotype (HLADR), HLA-DRA (gene 3122); test: BSK_CASM3C_HLADR: BioMAP Diversity Plus: CASM3C Assay for Human Leukocyte Antigen - DR isotype (HLADR) Biomarker Activity (AID 2283043); details: primary human coronary artery smooth muscle cells; actives raise or lower the signal;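 further: cell-surface HLA-DR protein level quantified by ELISA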
[4] = read-out: Macrophage colony-stimulating factor (MCSF), CSF1 (gene 1435); test: BSK_CASM3C_MCSF: BioMAP Diversity Plus: CASM3C Assay for Macrophage colony-stimulating factor (MCSF) Biomarker Activity (AID 2283044); details: primary human coronary artery smooth muscle cells; actives raise or lower the signal;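 further: M-CSF protein amount quantified by ELISA after 24 h exposure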
[5] = read-out: Low-density lipoprotein receptor (LDLR), LDLR (gene 3949); test: BSK_CASM3C_LDLR: BioMAP Diversity Plus: CASM3C Assay for Low-density lipoprotein receptor (LDLR) Biomarker Activity (AID 2283045); details: primary human coronary artery smooth muscle cells; actives raise or lower the signal;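 further: LDLR protein level on the cell surface quantified by ELISA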
[6] = read-out: Monocyte Chemoattractant Protein-1 (MCP1), CCL2 (gene 6347); test: BSK_CASM3C_MCP1: BioMAP Diversity Plus: CASM3C Assay for Monocyte Chemoattractant Protein-1 (MCP1) Biomarker Activity (AID 2283046); details: primary human coronary artery smooth muscle cells; actives raise or lower the signal;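 further: MCP-1 level quantified by ELISA 24 h after dosing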
[7] = BSK_CASM3C_Proliferation: Cell Proliferation Assessment in the BioMAP Diversity Plus: CASM3C Assay (AID 2283047); details: primary human coronary artery smooth muscle cells;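 further: sulforhodamine B total protein stain as relative cell number at 560 nm; sub-confluent cells exposed 48 h before staining; fitted both ways against DMSO so gain or loss of cell number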
[8] = read-out: Monokine induced gamma interferon (MIG), CXCL9 (gene 4283); test: BSK_CASM3C_MIG: BioMAP Diversity Plus: CASM3C Assay for Monokine induced gamma interferon (MIG) Biomarker Activity (AID 2283048); details: primary human coronary artery smooth muscle cells; actives raise or lower the signal;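 further: MIG protein level measured by ELISA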
[9] = read-out: serum amyloid A (SAA), SAA1 (gene 6288); test: BSK_CASM3C_SAA: BioMAP Diversity Plus: CASM3C Assay for serum amyloid A (SAA) Biomarker Activity (AID 2283049); details: primary human coronary artery smooth muscle cells; actives raise or lower the signal;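 further: SAA protein level quantified by ELISA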
[10] = BSK_CASM3C_SRB: Viability Assessment in the BioMAP Diversity Plus: CASM3C Assay (AID 2283050); details: primary human coronary artery smooth muscle cells;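 further: total protein by SRB staining as cytotoxicity measure in parallel cultures; cells exposed to compound for 24 h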
[11] = read-out: Thrombomodulin, THBD (gene 7056); test: BSK_CASM3C_Thrombomodulin: BioMAP Diversity Plus: CASM3C Assay for Thrombomodulin Biomarker Activity (AID 2283051); details: primary human coronary artery smooth muscle cells; actives raise or lower the signal;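 further: thrombomodulin protein level measured by ELISA 24 h after dosing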
[12] = read-out: Tissue Factor, F3 (gene 2152); test: BSK_CASM3C_TissueFactor: BioMAP Diversity Plus: CASM3C Assay for Tissue Factor Biomarker Activity (AID 2283052); details: primary human coronary artery smooth muscle cells; actives raise or lower the signal;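 further: cell surface tissue factor protein level read by ELISA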
[13] = read-out: Interferon-gamma inducible Protein 10 (IP10), CXCL10 (gene 3627); test: BSK_hDFCGF_IP10: BioMAP Diversity Plus: hDFCGF Assay for Interferon-gamma inducible Protein 10 (IP10) Biomarker Activity (AID 2283053); details: primary human foreskin fibroblasts; actives raise or lower the signal
Summary of the method: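 IP-10 levels, quantified by ELISA, are taken from human foreskin fibroblast cultures 24 h after chemical treatment, with DMSO serving as negative control and baseline for bidirectional analysis.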

[14] = read-out: Urokinase-type plasminogen activator receptor (uPAR), PLAUR (gene 5329); test: BSK_CASM3C_uPAR: BioMAP Diversity Plus: CASM3C Assay for Urokinase-type plasminogen activator receptor (uPAR) Biomarker Activity (AID 2283054); details: primary human coronary artery smooth muscle cells; actives raise or lower the signal;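 further: cell-surface uPAR protein level quantified by ELISA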
[15] = read-out: Vascular cell adhesion molecule 1 (VCAM1), VCAM1 (gene 7412); test: BSK_CASM3C_VCAM1: BioMAP Diversity Plus: CASM3C Assay for Vascular cell adhesion molecule 1 (VCAM1) Biomarker Activity (AID 2283055); details: primary human coronary artery smooth muscle cells; actives raise or lower the signal;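 further: VCAM-1 protein level quantified by ELISA on the cells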
[16] = read-out: Collagen III, COL3A1 (gene 1281); test: BSK_hDFCGF_CollagenIII: BioMAP Diversity Plus: hDFCGF Assay for Collagen III Biomarker Activity (AID 2283056); details: primary human foreskin fibroblasts; actives raise or lower the signal
Summary of the method: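 Cells: human foreskin fibroblasts, primary. Dosing followed by 24 h incubation, then ELISA for collagen III. Both increases and decreases scored relative to DMSO.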

[17] = read-out: Epidermal growth factor receptor (EGFR), EGFR (gene 1956); test: BSK_hDFCGF_EGFR: BioMAP Diversity Plus: hDFCGF Assay for Epidermal growth factor receptor (EGFR) Biomarker Activity (AID 2283057); details: primary human foreskin fibroblasts; actives raise or lower the signal
Summary of the method: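 Measured by ELISA: EGFR levels on primary human foreskin fibroblasts 24 h after chemical treatment, analysed relative to DMSO with bidirectional fitting.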

[18] = read-out: Interleukin-8 (IL8), CXCL8 (gene 3576); test: BSK_hDFCGF_IL8: BioMAP Diversity Plus: hDFCGF Assay for Interleukin-8 (IL8) Biomarker Activity (AID 2283058); details: primary human foreskin fibroblasts; actives raise or lower the signal
Summary of the method: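 IL-8 levels from compound-treated primary human fibroblasts were read by ELISA at 24 h, with DMSO serving as baseline for bidirectional fitting.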

[19] = BSK_hDFCGF_Proliferation: Cell Proliferation Assessment in the BioMAP Diversity Plus: hDFCGF Assay (AID 2283059); details: primary human foreskin fibroblasts;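 further: curves fitted for both rise and fall of signal versus DMSO baseline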
Summary of the method: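 Primary human foreskin fibroblasts, sub-confluent; […]; 10% TCA fix, 0.1% SRB stain, A560 total protein. Gain/loss fitted bidirectionally vs DMSO control.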

[20] = read-out: Macrophage colony-stimulating factor (MCSF), CSF1 (gene 1435); test: BSK_hDFCGF_MCSF: BioMAP Diversity Plus: hDFCGF Assay for Macrophage colony-stimulating factor (MCSF) Biomarker Activity (AID 2283060); details: primary human foreskin fibroblasts; actives raise or lower the signal
Summary of the method: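 M-CSF levels, determined by ELISA, are taken at 24 h after dosing human skin fibroblasts. Responses in either direction are fitted with DMSO serving as the baseline.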

Measured: AC50

NS(=O)(=O)C(F)(F)C(F)(F)C(F)(F)C(F)(F)C(F)(F)C(F)(F)F
active: [1] 49 µM and 47.5 µM | [13] 37.3 µM and 28.8 µM | [19] 50.8 µM and 50.6 µM
inactive: all other assays above

OCCCC(F)(F)C(F)(F)C(F)(F)C(F)(F)C(F)(F)C(F)(F)C(F)(F)C(F)(F)F
inactive: [11] | [12]
active: [1] 49.7 µM and 47.2 µM | [2] 38.9 µM and 35.8 µM | [3] 50.3 µM and 50.6 µM | [4] 29.1 µM and 35.6 µM | [5] 43.9 µM and 45.4 µM | [6] 41.6 µM and 42.8 µM | [7] 21 µM and 39.5 µM | [8] 46.8 µM and 44.5 µM | [9] 45.1 µM and 40.2 µM | [10] 32 µM and 48.6 µM | [11] 7.67 µM | [12] 25.4 µM | [13] 9.54 µM and 7.81 µM | [14] 46.1 µM and 51.2 µM | [15] 37.4 µM and 30 µM | [16] 10.7 µM and 9.75 µM | [17] 3.16 µM and 3.2 µM | [18] 15.9 µM and 12 µM | [19] 3.28 µM and 4.77 µM | [20] 8.04 µM and 6.66 µM

CC(C)(C)c1cc(CCC(=O)NCCCCCCNC(=O)CCc2cc(C(C)(C)C)c(O)c(C(C)(C)C)c2)cc(C(C)(C)C)c1O
active: [6] 0.824 µM
inactive: all other assays above

OCC(F)(F)C(F)(F)C(F)(F)C(F)(F)C(F)(F)C(F)(F)C(F)(F)C(F)(F)CO
inactive: [1] | [2] | [3] | [4] | [5] | [6] | [8] | [9] | [10] | [11] | [12] | [14] | [15] | [18]
active: [7] 49.9 µM and 45.4 µM | [10] 43.2 µM | [13] 44.9 µM and 44.5 µM | [15] 40.9 µM | [16] 30 µM and 42.7 µM | [17] 47.8 µM and 48.7 µM | [18] 48 µM | [19] 39.8 µM and 47.9 µM | [20] 47.9 µM and 46.7 µM

Cc1ccc(S(=O)(=O)C(I)I)cc1
inactive: [5] | [11]
active: [1] 5.4 µM | [2] 3.52 µM | [3] 2.61 µM | [4] 2.17 µM | [6] 2.78 µM | [7] 1.37 µM | [8] 5.05 µM | [9] 987 nM | [10] 3.42 µM | [12] 1.97 µM | [13] 2.71 µM | [14] 2.92 µM | [15] 2.46 µM | [16] 6.27 µM | [17] 3.79 µM | [18] 3.51 µM | [19] 208 nM | [20] 2.36 µM

Cc1cc(C)c(O)c(C(C)(C)C)c1
active: [1] 29.6 µM | [3] 25.5 µM | [4] 22.7 µM | [5] 20 µM | [6] 24.9 µM | [7] 25.3 µM | [8] 29.3 µM | [9] 20000 nM | [10] 27.2 µM | [12] 27.4 µM | [13] 35.9 µM | [14] 31.2 µM | [15] 29.5 µM | [16] 20 µM | [19] 18800 nM | [20] 34.4 µM
inactive: [2] | [11] | [17] | [18]

CCOC(=O)CC(=O)C(F)(F)C(F)(F)F
inactive: all assays above

NC(=O)C(F)(F)C(F)(F)C(F)(F)C(F)(F)C(N)=O
inactive: all assays above

C=CC(=O)OCC(F)(F)C(F)(F)C(F)(F)COC(=O)C=C
inactive: [12] | [17]
active: [1] 15.4 µM and 11.4 µM | [2] 26.6 µM and 22.5 µM | [3] 38.6 µM and 27.7 µM | [4] 40.1 µM and 34.8 µM | [5] 42.2 µM and 42.9 µM | [6] 44.3 µM and 42.5 µM | [7] 8.23 µM and 8.81 µM | [8] 27.1 µM and 25.4 µM | [9] 41.4 µM and 33.7 µM | [10] 44.9 µM and 28.3 µM | [11] 7.48 µM and 7.64 µM | [12] 7.91 µM | [13] 1.26 µM and 1.32 µM | [14] 48.3 µM and 47.6 µM | [15] 30 µM and 25.8 µM | [16] 5.04 µM and 1.49 µM | [18] 3.92 µM and 4.38 µM | [19] 111 nM and 1.28 µM | [20] 2.55 µM and 1.94 µM

Cc1cnccn1
active: [7] 0.196 µM
inactive: all other assays above
